Values joined by “and” are separate entries in the source; they are usually repeats but may differ in a detail not shown here. Equal values may be shown once. In all, about 160,000 compounds went through this assay and about 310 (0.19%) were called active. Rule as the data show it: active = inhibition above about 30%; inactive = the rest. This excerpt belongs to a sample that is enriched for actives. More than one record can exist for a structure, and the calls need not agree.
Biological target: 14-3-3 protein gamma (Homo sapiens) (UniProt P61981)
Sequence (P61981 whole entry, looked up): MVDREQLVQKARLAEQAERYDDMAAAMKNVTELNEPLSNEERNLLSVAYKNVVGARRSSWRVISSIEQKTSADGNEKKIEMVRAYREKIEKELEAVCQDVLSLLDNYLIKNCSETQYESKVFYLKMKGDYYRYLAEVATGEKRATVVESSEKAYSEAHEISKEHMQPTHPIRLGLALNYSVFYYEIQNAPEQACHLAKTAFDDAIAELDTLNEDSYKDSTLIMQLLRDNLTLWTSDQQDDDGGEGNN
Test: 14-3-3 gamma/Raf peptide interaction modulators – biochemical, fluorescence polarization, primary screen (AID 422);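 also: 0% = protein plus tracer without compound and 100% = blank with tracer alone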
Conditions: FP, 14-3-3gamma / TMR-pS259-Raf peptide binding; at 40 µM; stronger effect = higher value

inhibition, inactive:
O=C(NCCCN1CCCC1)c1ccc(N2CCCC2=O)cc1 2.82%, CC(C)c1ccc(NC(=O)c2ccc(F)c(S(=O)(=O)NCc3ccccc3Cl)c2)cc1 -7.39%, COc1cc2ccccc2cc1C(=O)Nc1nc(-c2c(OC)ccc3ccccc23)cs1 -0.5%, Cn1ccnc1SCC(=O)Nc1ccc(F)cc1 -12.9%, O=C(C1CCC(Cn2c(=O)[nH]c3ccccc3c2=O)CC1)N1CCN(Cc2ccccc2)CC1 (configuration not stated) -3.1%, COc1ccc(-n2ncc3c(N4CCc5ccccc54)ncnc32)cc1 -7.74%, O=c1cc(-c2ccccc2)nc(SCCOc2ccc(Cl)cc2)[nH]1 -2.33%, CN(C(N)=O)C1CCS(=O)(=O)C1 (configuration not stated) 2.31%, CCOC(=O)C1CCN(S(=O)(=O)c2ccc(I)cc2)CC1 -2.44%, COc1cc(OC)c(C2C(C(=O)O)c3cc(OC)c(OC)cc3C(=O)N2C)cc1OC (configuration not stated) 4.71%, O=C(c1ccco1)N1CCN(c2cccc(Cl)c2)CC1 -9.3%, O=C1NC(c2ccc(Cl)cc2)C(C(=O)c2ccccc2)C(O)(C(F)(F)F)N1 (configuration not stated) 9.54%, O=C(Oc1ccc(C2NC(=O)c3c(sc4c3CCCC4)N2)cc1)c1ccccc1 (configuration not stated) -5.95%, COC(=O)c1ccc(NC(=O)c2ccco2)cc1 -6.08%, O=C(CSc1nc2ccccc2[nH]1)c1cccs1 -10.8% and -0.41%, CC1=C(C(=O)OCC2CCCO2)C(c2ccccc2Cl)C2=C(CCCC2=O)N1 (configuration not stated) -2.91%, COc1ccc(C2C(C(=O)c3cccs3)=C(O)C(=O)N2CCN(C)C)cc1 (configuration not stated) 11.4%, O=C(Nc1nc2ccccc2n1CCOc1ccccc1)c1cccs1 8.38%, COC(=O)C1=C(C)N=C2SC(C)C(=O)N2C1c1ccc(C)cc1 (configuration not stated) -10.9%, COc1ccc(N2C(=O)CCC(C(=O)Nc3ccc(Br)cc3C)C2c2ccc(OC)c(OC)c2)cc1 (configuration not stated) -9.11%, CCc1ccc(OCCSc2nc3ccccc3c(=O)[nH]2)cc1 -1.81%, O=C(NCc1ccco1)c1ccc2c(=O)n(Cc3ccc(Cl)cc3)c(=S)[nH]c2c1 -14.3%, CCCCN(CC)C(=O)C1c2cc(OC)c(OC)cc2C(=O)N(C)C1c1ccccc1F (configuration not stated) -7.13%, O=C(OCCN1C(=O)c2ccccc2C1=O)c1ccc([N+](=O)[O-])cc1 5.13%, Cc1ccc(-c2csc(Nc3ccccc3)n2)c(C)c1 -4.17%, Cc1cc(N2CC(C)CC(C)C2)nc2ccc([N+](=O)[O-])cc12 (configuration not stated) -9.05%, O=[N+]([O-])c1ccc(N2CCN(S(=O)(=O)c3ccc4ccccc4c3)CC2)cc1NCc1ccco1 -5.05%, Cc1ccc2c(c1)-c1cccc3cccc(c13)C2=O 3.94%, NC(=O)C1CCN(C(=O)c2ccc3nc4ccccc4c(=O)n3c2)CC1 12.3%, CCOc1ccc(S(=O)(=O)NC2CCCC2)c2cccnc12 -6.1%, Cc1cc(OCC(=O)Nc2sc3c(c2C(N)=O)CCCC3)ccc1[N+](=O)[O-] -9.64%, O=C(Cn1cnc([N+](=O)[O-])c1)C1CC1 7.38%, CSc1ccc(-c2nc3ccc(Cl)cn3c2Nc2ccc3c(c2)OCO3)cc1 -19%, CN1C(=O)NC(c2cccc(Cl)c2)C2=C1CCCC2=O (configuration not stated) 2.47%, CCCCc1nc(N)c(C#N)c(-c2ccccc2Cl)c1CCC -5.82%, Cn1c(SCc2ccccc2Br)nnc1-c1ccc([N+](=O)[O-])cc1 -3.43%, O=C(Cc1ccc(Cl)cc1)Nc1cccc(-c2nc3ccccc3o2)c1 -129%, CCCOc1ccccc1C1NC(=O)NC(C)=C1C(=O)OCC1CCCO1 (configuration not stated) 3.08%, CC(=O)Nc1ccccc1Sc1ccc2c3c(cccc13)C(=O)N(c1ccc(C)cc1)C2=O -10.1%, CCC(C(=O)Nc1c2c(nn1-c1ccc([N+](=O)[O-])cc1)CSC2)c1ccccc1 (configuration not stated) -13.7%, O=C(OC(c1ccccc1)c1nccc2ccccc12)c1ccc([N+](=O)[O-])cc1 (configuration not stated) -10%, COc1ccc(CSc2n[nH]c(C)n2)cc1Cl -0.37%, c1ccc2[nH]c(-c3nc4ccccc4[nH]3)nc2c1 -4.13%, COc1ccc(-c2nc(CS(=O)CC(=O)NCc3cccnc3)c(C)o2)cc1OC (configuration not stated) -5.12%, Cc1ccc(NC(=O)c2cccc(Oc3ccc(C#N)cc3)c2)cc1 -12%, CC(C)(C)c1ccc(C(=O)NCc2n[nH]c(=S)n2-c2cccc(C(F)(F)F)c2)cc1 4.88%, C(=N\n1cnnc1)/c1cccnc1 -6.33%, O=C(Nc1ccccc1O)c1ccco1 -6.85%, CSc1nc(OCC(=O)c2ccccc2)c2c3c(sc2n1)CCCC3 4.08%, CCOc1ccc(C2Nc3ccccc3-c3nnc(SC)nc3O2)cc1C (configuration not stated) -68.8%, CC1Cc2nc(SCC(=O)Nc3cccc(C(F)(F)F)c3)n(C)c(=O)c2S1 (configuration not stated) -7.37%, COc1cc(NS(=O)(=O)c2c(C)n[nH]c2C)cc(OC)c1 -0.99%, CCC(C)(C(=O)NC1CCCCC1)N(C(=O)CC1NC(=O)NC1=O)c1ccccc1 (configuration not stated) -2.16%, CC(=O)Oc1ccccc1C(=O)NCCc1ccccc1 3.04%, Cc1ccc(Cl)cc1N1C(=O)C(N2C(=O)c3ccc([N+](=O)[O-])cc3C2=O)C1c1cccc(F)c1 (configuration not stated) -4.78%, COc1ccc(C)cc1NC(=O)C1(S(=O)(=O)c2ccc(Cl)cc2)CC1 -7.62%, CCc1sc(-c2cc3cccc(OC)c3oc2=O)nc1-c1ccc(C)cc1 -56.6%, Cc1cc(OCC(=O)Nc2ncc(S(=O)(=O)c3ccc([N+](=O)[O-])cc3)s2)cc(C)c1Cl -4.64%, CC1=C(C(=O)OCCc2ccccc2)C(c2cccc([N+](=O)[O-])c2)NC(=O)N1 (configuration not stated) -4.75%, CCCCCn1c(=O)[nH]c2cc(C(=O)NC(C)C)ccc2c1=O -3.1%, COCCn1c(=S)[nH]c2cc(C(=O)N3CCN(C(=O)c4ccco4)CC3)ccc2c1=O 2.47%, O=C(CCS(=O)(=O)c1nc(-c2cccs2)cc(C(F)(F)F)n1)Nc1cc(Cl)ccc1O -33.5%, COc1ccc(CCNC(=O)c2cc(Cl)ccc2OC)cc1 -6.62%, COc1ccc(C2C3=C(CCCC3=O)OC3=C2C(=O)CCC3)cc1 0.11%, CCN(CC)c1ccc2cc(C(N)=O)c(=Nc3ccc(C(N)=O)cc3)oc2c1 3.05%, CN(C)/C=C1/Nc2ccccc2C1=O -0.95%, O=S(=O)(Nc1ccccn1)c1ccccc1 -1.79%, Cc1ccc(-c2nc3ccccc3c(C(=O)O)c2C)s1 -5.29%, COc1ccc(-c2nc(CS(=O)CC(=O)N3CCc4ccccc4C3)c(C)o2)cc1 (configuration not stated) -4.26%, CCN(CC)C(=O)CSc1nc2ccccc2n1S(=O)(=O)c1cccc([N+](=O)[O-])c1 -1.43%, O=C(Nc1cccc2cccnc12)c1cccc(N2C(=O)CCC2=O)c1 2.56%, Cc1ccc(/C(O)=C2\C(=O)C(=O)N(CCC(=O)O)C2c2ccc(Br)cc2)cc1 (configuration not stated) -1.96%, CCC(C)Nc1ncnc2c1cnn2-c1cccc(C)c1 (configuration not stated) 2.9%, O=C(NC1CCCCCCCCCCC1)c1cnc2n(c1=O)CCS2 -1.96%, Cc1cc2c(c(=O)[nH]1)C(=O)NC2=O -1.31%, Cc1cc(N2CCOCC2)nc2ccc(NC(=O)c3ccc(F)cc3)cc12 -5.58%, CCCC(=O)N(c1ccc2oc(C)c(C(=O)OC)c2c1)S(=O)(=O)c1cc([N+](=O)[O-])ccc1C -23.1%, CC1CCN(CCCNC(=O)C2CC(=O)N(C3CCCCCCC3)C2)CC1 (configuration not stated) 3.07%, CC(=O)COc1cc(C)cc2oc(=O)c(Cc3ccccc3)c(C)c12 4.62%, O=c1oc2ccc(Cl)cc2cc1-c1cn2cc(Cl)cc(Cl)c2n1 -12.1%, CCOc1cc2c(cc1OCC)C1C(C(=O)NCCN3CCOCC3)c3ccccc3C(=O)N1CC2 (configuration not stated) 8.01%, CCCCNC(=O)c1c[nH]c2ccc(S(=O)(=O)Nc3cccc(OC)c3)cc2c1=O -22.6%

inhibition, 45.7% (active) and 3.37% (inactive):
Cc1ccccc1CN1CCN(CC(=O)NCc2ccccn2)C1=O

inhibition, 50.5% (active) and -1.38% (inactive):
C=CCSc1nc2ccccc2[nH]1

inhibition, active:
COc1ncnc2c1N=C1CC(C)(C)CC(N)=C1S2 56.3%, COc1cc2ccccc2cc1C(=O)NCCc1ccccc1 76%, O=C1Nc2ccccc2C1=Nc1ccc(O)cc1 87.3%, O=C(O)c1ccccc1C(=O)Nc1cccc2cccnc12 52.6%, CSc1nnc2c(n1)OC(c1ccccc1Cl)Nc1ccccc1-2 (configuration not stated) 31.9%, CCOc1ccc(N=Cc2c(O)c(C(=O)Nc3ccccc3C)cc3ccccc23)cc1 79.8%, O=C1c2cccc3c(N=Cc4ccccc4O)ccc(c23)C(=O)N1c1ccccc1 31.4%, S=c1[nH]ncn1-c1cccnc1 40.8%
